From PubChem BioAssay AID488 (PCMD, 2006)
Out of some 62,000 compounds screened, about 40 (0.06%) were called active. No stated cut-off is given here; in the data, active means inhibition above about 22% (passing the limit was not always enough); inconclusive means no clear call, values can overlap the other calls. What follows is part of a selection rich in actives, with near analogues and random picks from the rest.

Target: Cathepsin B (Homo sapiens) (UniProt P07858)
Assay: human cathepsin B blockade, pooled library – biochemical, compound mixtures, AMC fluorescence, primary screen (AID 488);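 further: 0% = enzyme without compound and 100% = no enzyme blank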
Settings: Purified cathepsin B, AMC dipeptide fluorescence, hits give high values,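 ten-compound pools at 5 µM per compound and 50 µM total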

inhibition, inactive:
COCCOC(=O)C1=C(C)N=c2s/c(=C\c3cccs3)c(=O)n2C1c1cccs1 (stereo unspecified) 5.37%, CCN1CCN(c2c(Cl)cccc2NC(=O)c2ccc(Br)o2)CC1 5.68%, CCOc1ccc(N=C2SC(C(=O)O)CC(=O)N2C)cc1 (stereo unspecified) -1.85%, O=C(NC(c1ccccc1)c1ccccc1)N1CCN(CCO)CC1 3.62%, CCOC(=O)c1ccc2[nH]c(C)c(CN3CCN(C)CC3)c(=O)c2c1 6.62%, Cc1ccccc1S(=O)(=O)Cc1ccc(C(=O)NCCN2CCCCC2C)o1 (stereo unspecified) 3.67%, C=CCOc1ccc(C2/C(=C(\O)c3c(C)[nH]c(C(=O)OC)c3C)C(=O)C(=O)N2CCN(C)C)cc1 (stereo unspecified) -5.12%, CCOc1ccc(CC(=O)Nc2ccc(S(=O)(=O)Nc3cc(C)on3)cc2)cc1OCC 3.38%, O=C(COc1ccc(F)cc1)N(CC1=CCS(=O)(=O)C1)c1ccccc1 -3.79%, O=C(NCc1ccc(Cl)c(Cl)c1)c1cccnc1 -2.21%, CC(=O)c1c(C)[nH]c(C(=O)NCCCN2CCCC2)c1C 3.25%, COC(=O)c1cc(OC)c(OC)cc1NC(=O)C1CCCO1 (stereo unspecified) -0.18%, Cc1ccc(C2c3c(oc4ccc(C)cc4c3=O)C(=O)N2CCCN2CCOCC2)cc1 (stereo unspecified) 3.25%, Cc1ccc(S(=O)(=O)N2CCN(C(=O)CCC(=O)NC3CCCc4ccccc43)CC2)cc1 (stereo unspecified) 1.64%, O=C(CSc1nnnn1-c1ccc2c(c1)CCC2)Nc1ccc2c(c1)OCCO2 0.15%, COc1ccc(NS(=O)(=O)c2ccc(NC(C)=O)cc2)cc1OC 2.73%, Oc1ccc(-c2csc(Nc3cccnc3)n2)cc1 2.75%, O=C(NCCN1C(=O)C2C3C=CC(C3)C2C1=O)Nc1ccccn1 (stereo unspecified) 7.59%, COCC(=O)Nc1nnc(COc2ccccc2)s1 -8.97%, Cc1cc(Nc2ccc(Br)cc2F)n2ncnc2n1 -2.18%, NC(=O)C1CCN(C(=O)c2ccc(C(F)(F)F)cc2)CC1 -1.58%, COC(C)(C)[C@]12CC(O)(C(C)C)ON1[C@H]1CCCCC1N2O (stereo partly specified) -3.22%, CCC(C)Sc1nc(C)nc2c1c(=O)n(C)c(=O)n2C (stereo unspecified) 2.91%, O=C(CCS(=O)(=O)c1cccc2nonc12)NCCc1ccccc1Cl 4.8%, c1csc(-c2cn3c(n2)SCC3)c1 0.03%, Cc1noc(C)c1S(=O)(=O)Nc1ccc(C(=O)O)cc1 5.64%, C=CCn1c(N)c(C(=O)OCC(C)C)c2nc3ccccc3nc21 -4.76%, CC1=C(C(N)=O)C(c2ccc3c(c2)OCO3)n2nc(-c3cccc(C)c3)nc2N1 (stereo unspecified) -4.66%, COc1cccc(NS(=O)(=O)c2ccc3[nH]cc(C(=O)NCCCOC(C)C)c(=O)c3c2)c1 5.5%, COc1ccc(-c2ccnc(SCC(=O)N3CCOCC3)n2)cc1 -0.81%, CCOC(=O)c1cc2occc2n1CC(=O)N1CCN(C(=O)c2ccco2)CC1 0.785%, CCN(CC)C(=O)c1sc(NC(=O)c2ccco2)c(C#N)c1C 7.73%, CSC1=N/C(=C\C=C\c2cccs2)C(=O)S1 9%, CC(=O)Nc1ccc(S(=O)(=O)Nc2ccc(N3CCOCC3)c(F)c2)cc1 1.35%, CCOC(=O)C1=C(C)N=c2s/c(=C\C(=O)OC)c(=O)n2C1c1ccc(OC)cc1 (stereo unspecified) 4.36%, COc1ccc(C(=O)Nc2ccc3c(c2)OCO3)cc1OC 1.18%, O=C(Cn1cc(C(=O)c2cccs2)c2ccccc21)NCc1cccs1 -1.35%, CN(C)/C=C/c1c(C#N)c(=O)ncn1Cc1ccccc1 4.44%, Cc1ccc2nc(NCCCNC(=O)c3cnccn3)c(C#N)cc2c1 1.1%, Cc1nc2ccc(S(=O)(=O)NC(C(=O)N3CCCCCC3)C(C)C)cc2s1 (stereo unspecified) 6.23%, COC(=O)c1ccc(CSc2nncn2C)cc1 6.61%, O=C(CCN1C(=O)C2C3C=CC(C3)C2C1=O)Nc1ccccc1F (stereo unspecified) 1.56%, CC1CCC(NC(=O)c2ccc(N3CCCC3=O)cc2)CC1 (stereo unspecified) -4.06%, Cc1c(C(=O)Nc2ccccc2Cl)oc2ccc(S(=O)(=O)N3CCC4(CC3)OCCO4)cc12 6.83%, Cn1c(=O)n(C)c2cc(CNc3ccc(N4CCOCC4)c(C(=O)O)c3)ccc21 -0.23%, Nc1nonc1-c1nc2ccccc2n1CCC(=O)O 23.8%, CCCC(=O)C1=C(N(C)c2ccccc2)CC(C)(C)C(C(=O)OC)C1=O (stereo unspecified) 6.7%, c1ccc2c(c1)OCC(c1nn3cnnc3s1)O2 (stereo unspecified) -2.62%, COc1ccc(C(CC(=O)O)NC(=O)Cc2ccccc2)cc1 (stereo unspecified) -0.455%, Cc1nc2nc[nH]n2c(=O)c1NC(=O)c1cccc(OCC(C)C)c1 0.08%, O=C(c1ccc(=O)[nH]c1)N(Cc1ccco1)C1(C(=O)NC2CCCCC2)CCCCC1 2.12%, Cc1ccccc1-c1nc(CS(=O)(=O)CC(=O)N2CCc3ccccc3C2)c(C)o1 4.15%, O=C1NC(Nc2nc3ccccc3s2)(C(F)(F)F)C(=O)N1C1CCCCC1 (stereo unspecified) 1.35%, O=C(CN1CCOCC1)Nc1c2c(nc3c1CCC3)CCC2 0.235%, COc1ccccc1-n1cnc2cc(NS(=O)(=O)c3ccccc3)ccc21 4.81%, CCC(=O)N1CCc2cc(S(=O)(=O)NC(C(=O)N3CCc4ccccc4C3)C(C)C)ccc21 (stereo unspecified) 15.3%, O=C(CN1C(=O)NC2(CCCCC2)C1=O)NCCC1=CCCCC1 4.21%, COc1cc2c(cc1NC(=O)CN1CCN(S(=O)(=O)c3ccc(F)cc3)CC1)oc1ccccc12 2.98%, CN1CCN(CC(=O)C23CC4CC(CC(C4)C2)C3)CC1 -16%, O=C(Cn1cnc2c(cnn2-c2ccccc2)c1=O)NCc1ccccc1 -0.45%

inhibition, active:
Cc1ccc(C(=O)Nc2ccc3c(c2)OCO3)cc1S(=O)(=O)N1CCCCC1 62.7%
